According to PubChem BioAssay (NCI):
This is part of a sample that, as a whole, favours compounds with a hit. Of some 79,000 tested, about 15% had one in any assay. A number with no mark means an inactive call. Activity calls are given as the source filed them. Rule as the data show it: active = growth inhibition above about 70%; inactive = the rest.

Columns and labels:
[1] = NCI Yeast Anticancer Drug Screen. Data for the rad50 strain (AID 155);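 also: 0% = growth of vehicle-only cultures of the same strain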; settings: S. cerevisiae rad50 strain growth inhibition, stronger effect = higher value
How it was run: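 A DNA repair-deficient yeast mutant serves as the test organism; compound-induced growth inhibition is calculated against vehicle-treated cells.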

[2] = NCI Yeast Anticancer Drug Screen. Data for the mec2-1 strain (AID 157); settings: S. cerevisiae mec2-1 strain, stronger effect = higher value
How it was run: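 Mutant yeast (mec2-1) grown with compound; growth inhibition relative to vehicle control reported.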

[3] = NCI Yeast Anticancer Drug Screen. Data for the sgs1 mgt1 strain (AID 161);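 also: 0% = growth of cultures given vehicle only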; settings: S. cerevisiae sgs1 mgt1 strain, stronger effect = higher value
How it was run: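 Compounds are added to genetically altered yeast, and growth is compared with cultures given vehicle alone to give percent inhibition.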

[4] = NCI Yeast Anticancer Drug Screen. Data for the cln2 rad14 strain (AID 165);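 also: 0% = growth equal to vehicle treated cultures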; settings: S. cerevisiae cln2 rad14 strain, stronger effect = higher value
How it was run: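 Readout is yeast growth inhibition versus vehicle-treated controls, using a strain with cln2 and rad14 alterations exposed to compound.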

[5] = NCI Yeast Anticancer Drug Screen. Data for the bub3 strain (AID 167); settings: S. cerevisiae bub3 mutant strain, stronger effect = higher value
How it was run: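 Inhibition values come from growth of compound-treated mutant yeast normalised to vehicle-treated controls.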

[6] = NCI Yeast Anticancer Drug Screen. Data for the mlh1 rad18 strain (AID 175); settings: S. cerevisiae mlh1 rad18 strain growth inhibition, stronger effect = higher value
How it was run: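 Genetically defined yeast (DNA repair-deficient) exposed to compounds; growth inhibition determined relative to vehicle.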

[7] = at 5.0 µM (retest, dose inferred, filed as 0.5)
[8] = at 50.0 µM (retest, dose inferred, filed as 5.0)

Row | Structure (SMILES) | growth inhibition [1, 7] | growth inhibition [1, 8] | growth inhibition ([1]; at 50.0 µM) | growth inhibition [2, 7] | growth inhibition [2, 8] | growth inhibition ([2]; at 50.0 µM) | growth inhibition [3, 7] | growth inhibition [3, 8] | growth inhibition ([3]; at 50.0 µM) | growth inhibition [4, 7] | growth inhibition [4, 8] | growth inhibition ([4]; at 50.0 µM) | growth inhibition [5, 7] | growth inhibition [5, 8] | growth inhibition ([5]; at 50.0 µM) | growth inhibition [6, 7] | growth inhibition [6, 8] | growth inhibition ([6]; at 50.0 µM)
1 | COCCNC(=O)C1C(=O)N(CCOC)C(=O)/C1=N/N (configuration not stated) | 1% | -1% | -33.3% | 1% | 5% | 0.6% | 8% | -1% | 13.6% | -2% | 6% | 35% | 0% | 20% | -0.25% | -3% | -2% | 5.5%
2 | N#CSc1ccc(O)c2ccccc12 | 75% (active) | 79% (active) | 90.2% (active) | 64% | 87% (active) | 91% (active) | 19% | 98% (active) | 91.7% (active) | 45% | 98% (active) | 91% (active) | 42% | 96% (active) | 90.3% (active) | 29% | 74% (active) | 89.5% (active)
3 | COc1cc(/C=C2\CC(C)C/C(=C\c3ccc(O)c(OC)c3)C2=O)ccc1O (configuration not stated) | 84% (active) | 83% (active) | 74.5% (active) | 91% (active) | 89% (active) | 83.6% (active) | 92% (active) | 90% (active) | 77.7% (active) | 70% (active) | 89% (active) | 81.6% (active) | 91% (active) | 89% (active) | 80.8% (active) | 84% (active) | 90% (active) | 66.5%
4 | Nc1ccccc1Nc1c([N+](=O)[O-])cc(C(F)(F)F)cc1[N+](=O)[O-] | 53% | 78% (active) | 89.2% (active) | 41% | 55% | 92.3% (active) | 48% | 69% | 92.7% (active) | 42% | 55% | 85.5% (active) | 46% | 61% | 91.4% (active) | 51% | 76% (active) | 90.5% (active)
5 | N#CC(C#N)=Cc1ccc(Oc2ccccc2)cc1 | 2% | 31% | 88.2% (active) | -21% | 54% | 82.1% (active) | 13% | 56% | 58.9% | 25% | 62% | 66.3% | -6% | 90% (active) | 83.7% (active) | 2% | 77% (active) | 73.9% (active)
6 | Cc1ccc(S(=O)(=O)N2CCN(C)CC2)cc1 | -1% | 12% | 19.4% | -5% | 26% | 4.45% | 4% | 31% | 5.5% | 1% | 16% | -0.55% | 1% | 39% | 40.5% | 13% | 49% | 11.6%
7 | OC(c1cc(-c2ccc(Cl)cc2Cl)nc2ccccc12)C1CCCCN1 (configuration not stated) | -6% | 98% (active) | 98.8% (active) | -4% | 99% (active) | 72.2% (active) | -5% | 99% (active) | 99.1% (active) | -3% | 97% (active) | 64.7% | 0% | 99% (active) | 98.8% (active) | -6% | 99% (active) | 97.3% (active)
8 | C[n+]1c(-c2ccc(/C=N/Nc3ccnc(N/N=C/c4ccc(-c5cn6ccccc6[n+]5C)cc4)n3)cc2)cn2ccccc21 | 99% (active) | 99% (active) | 99.3% (active) | 100% (active) | 99% (active) | 99.5% (active) | 99% (active) | 99% (active) | 99.2% (active) | 98% (active) | 99% (active) | 99.3% (active) | 99% (active) | 99% (active) | 99.4% (active) | 99% (active) | 99% (active) | 99.2% (active)
9 | CSC(=S)N/N=C(C)/C=C/c1ccccc1 | 9% | 98% (active) | 98.2% (active) | 14% | 98% (active) | 98.5% (active) | 25% | 98% (active) | 97.7% (active) | -10% | 94% (active) | 97.8% (active) | 13% | 98% (active) | 97.4% (active) | 20% | 93% (active) | 95.3% (active)
10 | O=C(Oc1c(Cl)c(Cl)c(Cl)c(Cl)c1Cl)c1ccc(Cl)cc1 | 25% | 99% (active) | 99.6% (active) | 19% | 99% (active) | 99.7% (active) | 24% | 99% (active) | 99% (active) | 13% | 99% (active) | 99.7% (active) | 15% | 99% (active) | 99.7% (active) | 30% | 99% (active) | 99.2% (active)
11 | Cc1cc(SCC(=O)c2ccc(Cl)cc2)cc(C)[o+]1 | -3% | 90% (active) | 95.8% (active) | -1% | 90% (active) | 95.5% (active) | -2% | 93% (active) | 96.4% (active) | -13% | 73% (active) | 88.7% (active) | -2% | 87% (active) | 96.3% (active) | -9% | 78% (active) | 92.3% (active)
12 | Cn1c2ccccc2c2cc3cnccc3cc21 | -98% | 95% (active) | 98.5% (active) | -50% | 73% (active) | 96.4% (active) | -57% | 82% (active) | 92.6% (active) | -55% | 88% (active) | 96.3% (active) | -68% | 89% (active) | 90.8% (active) | -164% | 93% (active) | 98.7% (active)
13 | C(=C\c1ccc(-[n+]2nc(-c3ccccc3)nn2-c2ccccc2)cc1)/c1ccccc1 | 85% (active) | 98% (active) | 91.5% (active) | 81% (active) | 100% (active) | 93.4% (active) | 79% (active) | 100% (active) | 93.4% (active) | 54% | 99% (active) | 93.2% (active) | 86% (active) | 99% (active) | 92.3% (active) | 95% (active) | 99% (active) | 90.9% (active)
14 | O=C1C=C(c2ccccc2)OC(c2ccccc2)C1 (configuration not stated) | -150% | -112% | 43.1% | -52% | -59% | 41.8% | -63% | -37% | 15.2% | -69% | -67% | -38.4% | -68% | -25% | 44.1% | -141% | -97% | 27.3%
15 | Cc1cccc(-c2csc(N)n2)c1 | 0% | 77% (active) | 61.1% | 3% | 35% | 41% | 2% | 37% | 78% (active) | -1% | 31% | 39.6% | -1% | 44% | 31.1% | 1% | 63% | 65.2%
16 | Cc1c(O)ccc2c1OCC(c1ccc(Cl)cc1)C2 (configuration not stated) | -19% | 72% (active) | 87.9% (active) | 0% | 13% | 70.2% (active) | -7% | 21% | 72.8% (active) | 10% | 39% | 78.5% (active) | 32% | 85% (active) | 92.9% (active) | -10% | 43% | 94.2% (active)
17 | CC(C)OC1=C(Cl)C(=O)c2c(cccc2[N+](=O)[O-])C1=O | 32% | 99% (active) | 26.8% | 38% | 100% (active) | 99.1% (active) | 48% | 99% (active) | 99.4% (active) | 19% | 100% (active) | 88.5% (active) | 38% | 94% (active) | 98.5% (active) | 41% | 100% (active) | 71% (active)
18 | O=C1N=c2ccc(Br)cc2=C1c1sc(=O)n(Cc2nc3ccccc3[nH]2)c1O | 3% | -8% | 70.5% (active) | -11% | 8% | 54% | -2% | 4% | 79.2% (active) | -6% | 6% | 55.7% | 1% | 13% | 9.4% | 0% | 38% | 88.7% (active)
19 | Oc1cc(Cc2ccccc2)c(Cc2ccccc2)cc1O | -32% | 96% (active) | 89.2% (active) | -26% | 98% (active) | 91% (active) | -8% | 96% (active) | 92.1% (active) | -1% | 97% (active) | 89.8% (active) | -23% | 97% (active) | 91.5% (active) | -43% | 96% (active) | 88.2% (active)
